# Reference: PubChem BioAssay AID1159580 (chemical genetic matrix, 2015)
# Hit rate of the full screen: of about 5,500 compounds, about 2,000 (36%) were called active. Another 18% or so got no clear call; they are omitted. Some of the results follow. Values without a mark were called inactive. No stated cut-off is given here; in the data, active means normalized growth mostly below about 0.91 (no sharp cut-off); inconclusive means no clear call, values can overlap the other calls; inactive means mostly above about 0.92.
# Experiment: chemical genetic growth profiling, strain panel (AID 1159580);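 further: tested at 20 µM; growth read once vehicle control cultures reached saturation at 30 °C; 1 = growth at the plate median or of vehicle wells; lower values mean less growth of the strain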
# Details: S. cerevisiae deletion strains, growth OD
# [1] = locus YAL013W, strain DEP1, hits give low values
# [2] = locus YAL040C, strain CLN3, hits give low values
# [3] = locus YCL061C, strain MRC1 (second series), hits give low values
# [4] = locus YDR363W, strain ESC2, hits give low values
# [5] = locus YER002W, strain NOP16, hits give low values
# [6] = locus YMR263W, strain SAP30, hits give low values
# [7] = locus YMR307W, strain GAS1, hits give low values
# [8] = locus YNL153C, strain GIM3, hits give low values
# [9] = locus YNL175C, strain NOP13, hits give low values
# [10] = locus YNL197C, strain WHI3, hits give low values
# [11] = locus YNL224C, strain SQS1, hits give low values
# [12] = locus YNL322C, strain KRE1, hits give low values
# [13] = locus YOR083W, strain WHI5 (second series), hits give low values
# [14] = locus YPL055C, strain LGE1, hits give low values
# [15] = locus YDR150W, strain NUM1, hits give low values
structure (smiles),measurement,setting,value
NCC1(CC(=O)O)CCCCC1,normalized growth,[1],1
same,normalized growth,[2],0.991
same,normalized growth,[3],1.01
same,normalized growth,[4],0.995
same,normalized growth,[5],1.01
same,normalized growth,[6],0.999
same,normalized growth,[7],0.99
same,normalized growth,[8],1.02
same,normalized growth,[9],1.01
same,normalized growth,[10],1.01
same,normalized growth,[11],1.02
same,normalized growth,[12],0.998
same,normalized growth,[13],0.977
same,normalized growth,[14],0.999
C[N+]1(C)C2CCC1CC(OC(=O)c1c[nH]c3ccccc13)C2 (centres undefined),normalized growth,[1],1.02
same,normalized growth,[2],1.06
same,normalized growth,[3],0.996
same,normalized growth,[4],1
same,normalized growth,[5],0.974
same,normalized growth,[6],0.997
same,normalized growth,[7],1.01
same,normalized growth,[9],0.973
same,normalized growth,[10],1.01
same,normalized growth,[11],1.02
same,normalized growth,[12],1
same,normalized growth,[13],0.978
same,normalized growth,[14],1
same,normalized growth,"locus YPL241C, strain CIN2, hits give low values",1
CN(C)CCCCSC(=N)N,normalized growth,[1],1.04
same,normalized growth,[2],0.998
same,normalized growth,[3],1.02
same,normalized growth,[15],1.01
same,normalized growth,[4],1.02
same,normalized growth,[5],0.985
same,normalized growth,"locus YJR075W, strain HOC1, hits give low values",1.04
same,normalized growth,[7],1.01
same,normalized growth,"locus YNL128W, strain TEP1, hits give low values",0.999
same,normalized growth,[9],0.995
same,normalized growth,[10],0.992
same,normalized growth,[11],1
same,normalized growth,[13],1.01
CCSC(=N)N,normalized growth,"locus YAL021C, strain ccr4, hits give low values",1.03
same,normalized growth,"locus YAL026C, strain drs2, hits give low values",1.01
same,normalized growth,"locus YAL030W, strain snc1, hits give low values",1.01
same,normalized growth,[2],1.12 [resistant] (active)
same,normalized growth,"locus YBL061C, strain skt5, hits give low values",1.02
same,normalized growth,"locus YBR009C, strain hhf1, hits give low values",1.01
same,normalized growth,"locus YBR023C, strain chs3, hits give low values",1.02
same,normalized growth,"locus YBR171W, strain sec66, hits give low values",1.02
same,normalized growth,"locus YBR231C, strain swc5, hits give low values",1.01
same,normalized growth,"locus YBR279W, strain paf1, hits give low values",1.01
same,normalized growth,"locus YCL011C, strain gbp2, hits give low values",1.02
same,normalized growth,"locus YCL016C, strain dcc1, hits give low values",1.01
same,normalized growth,[3],1
same,normalized growth,"locus YCL061C, strain MRC1, hits give low values",1.01
same,normalized growth,"locus YCL069W, strain vba3, hits give low values",1.01
same,normalized growth,"locus YCR088W, strain abp1, hits give low values",1.02
same,normalized growth,"locus YDL005C, strain med2, hits give low values",1.03
same,normalized growth,"locus YDL040C, strain nat1, hits give low values",1.02
same,normalized growth,"locus YDR001C, strain nth1, hits give low values",1.01
same,normalized growth,"locus YDR069C, strain doa4, hits give low values",1.01
same,normalized growth,"locus YDR137W, strain rgp1, hits give low values",1.01
same,normalized growth,[15],1.01
same,normalized growth,"locus YDR159W, strain sac3, hits give low values",1.05
same,normalized growth,"locus YDR195W, strain ref2",1.01
same,normalized growth,"locus YDR297W, strain sur2, hits give low values",1.02
same,normalized growth,"locus YDR334W, strain swr1, hits give low values",1.01
same,normalized growth,"locus YDR335W, strain msn5, hits give low values",1.02
same,normalized growth,[4],1.01
same,normalized growth,"locus YDR392W, strain spt3, hits give low values",0.975
same,normalized growth,"locus YEL003W, strain gim4, hits give low values",1.01
same,normalized growth,"locus YEL037C, strain rad23, hits give low values",1.01
same,normalized growth,"locus YEL061C, strain CIN8 (second series), hits give low values",1.01
same,normalized growth,[5],0.999
same,normalized growth,"locus YER015W, strain faa2, hits give low values",1.01
same,normalized growth,"locus YER016W, strain bim1, hits give low values",1.02
same,normalized growth,"locus YER111C, strain swi4, hits give low values",1.02
same,normalized growth,"locus YER155C, strain BEM2 (second series), hits give low values",1.05
same,normalized growth,"locus YFR010W, strain ubp6, hits give low values",1.01
same,normalized growth,"locus YGL167C, strain pmr1, hits give low values",1.03
same,normalized growth,"locus YGL173C, strain kem1, hits give low values",1.01
same,normalized growth,"locus YGL227W, strain vid30, hits give low values",1.02
same,normalized growth,"locus YGL240W, strain doc1, hits give low values",1.02
same,normalized growth,"locus YGL253W, strain hxk2, hits give low values",1.02
same,normalized growth,"locus YGR078C, strain PAC10, hits give low values",1.02
same,normalized growth,"locus YGR229C, strain SMI1, hits give low values",1.04
same,normalized growth,"locus YHR013C, strain ard1, hits give low values",1
same,normalized growth,"locus YHR027C, strain rpn1, hits give low values",1.02
same,normalized growth,"locus YHR142W, strain chs7, hits give low values",1.03
same,normalized growth,"locus YJL092W, strain hpr5, hits give low values",1.01
same,normalized growth,"locus YJL095W, strain BCK1 (second series), hits give low values",1.01
same,normalized growth,"locus YJL115W, strain asf1, hits give low values",1.02
same,normalized growth,"locus YJL129C, strain trk1, hits give low values",1.04
same,normalized growth,"locus YJL154C, strain vps35, hits give low values",1.01
same,normalized growth,"locus YJL164C, strain tpk1, hits give low values",1.01
same,normalized growth,"locus YJL166W, strain qcr8, hits give low values",1.02
same,normalized growth,"locus YJL187C, strain SWE1, hits give low values",1.01
same,normalized growth,"locus YKL160W, strain elf1, hits give low values",1.02
same,normalized growth,"locus YKR026C, strain gcn3, hits give low values",1.01
same,normalized growth,"locus YKR091W, strain srl3, hits give low values",1.01
same,normalized growth,"locus YLL001W, strain dnm1, hits give low values",1.02
same,normalized growth,"locus YLL026W, hits give low values",1.01
same,normalized growth,"locus YLL041C, strain sdh2, hits give low values",1.02
same,normalized growth,"locus YLR027C, strain aat2, hits give low values",1.01
same,normalized growth,"locus YLR221C, strain rsa3, hits give low values",1.01
same,normalized growth,"locus YLR258W, strain gsy2, hits give low values",1.01
same,normalized growth,"locus YLR262C, strain YPT6 (second series), hits give low values",1.02
same,normalized growth,"locus YLR320W, strain mms22, hits give low values",1.03
same,normalized growth,"locus YLR342W, strain FKS1, hits give low values",1.02
same,normalized growth,"locus YLR357W, strain rsc2, hits give low values",1.01
same,normalized growth,"locus YLR370C, strain arc18, hits give low values",1.02
same,normalized growth,"locus YLR384C, strain iki3, hits give low values",1.02
same,normalized growth,"locus YML120C, strain ndi1, hits give low values",1.01
same,normalized growth,"locus YMR058W, strain fet3, hits give low values",1.02
same,normalized growth,"locus YMR125W, strain sto1, hits give low values",1.01
same,normalized growth,"locus YMR129W, hits give low values",1.02
same,normalized growth,"locus YMR205C, strain PFK2, hits give low values",0.998
same,normalized growth,"locus YMR231W, strain pep5, hits give low values",1.01
same,normalized growth,[6],1.01
same,normalized growth,[7],1.03
same,normalized growth,"locus YNL071W, strain lat1, hits give low values",1.02
same,normalized growth,[8],1.03
same,normalized growth,[9],0.988
same,normalized growth,[10],0.992
same,normalized growth,"locus YNL209W, strain ssb2, hits give low values",1.01
same,normalized growth,[11],1.01
same,normalized growth,"locus YNL248C, strain rpa49, hits give low values",1.02
same,normalized growth,"locus YNL322C, strain KRE1 (second series), hits give low values",1.02
same,normalized growth,[12],1.01
same,normalized growth,"locus YNR049C, strain mso1, hits give low values",1.01
same,normalized growth,"locus YOR001W, strain rrp6, hits give low values",1.02
same,normalized growth,"locus YOR070C, strain gyp1, hits give low values",1.01
same,normalized growth,"locus YOR080W, strain dia2, hits give low values",1.03
same,normalized growth,[13],0.995
same,normalized growth,"locus YOR083W, strain WHI5, hits give low values",1.03
same,normalized growth,"locus YOR106W, strain vam3, hits give low values",1.04
same,normalized growth,"locus YOR265W, strain rbl2, hits give low values",1.01
same,normalized growth,"locus YOR270C, strain vph1, hits give low values",1.07
same,normalized growth,"locus YOR290C, strain snf2, hits give low values",0.96
same,normalized growth,"locus YPL051W, strain arl3, hits give low values",1.02
same,normalized growth,[14],1.17 [resistant] (active)
same,normalized growth,"locus YPL078C, strain atp4, hits give low values",1.02
same,normalized growth,"locus YPL106C, strain sse1, hits give low values",1.04
same,normalized growth,"locus YPL240C, strain hsp82, hits give low values",1.02
